UCHL1 block – human UCHL1 deubiquitinase inhibition. purified UCHL1, Ub-rhodamine cleavage fluorescence. inhibition, % at 20 µM. actives 0.2% (n = 47,000)
Target sequence (P09936 whole entry, looked up): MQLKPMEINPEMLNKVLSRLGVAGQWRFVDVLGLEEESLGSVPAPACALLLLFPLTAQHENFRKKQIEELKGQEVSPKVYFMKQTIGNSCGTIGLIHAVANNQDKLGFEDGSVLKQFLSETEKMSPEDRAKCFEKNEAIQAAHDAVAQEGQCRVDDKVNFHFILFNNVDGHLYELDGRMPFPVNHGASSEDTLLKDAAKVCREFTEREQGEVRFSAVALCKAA
USP10 inh – inhibitors of human USP10 deubiquitinase. inhibition, % at 20 µM. actives 1.1% (n = 47,000). purified USP10, Ub-rhodamine fluorescence, 60 min. Q14694
USP8 block – human USP8 deubiquitinase inhibition | inhibition, % at 20 µM | purified USP8, Ub-rhodamine cleavage fluorescence, 30 min | P40818 | actives 4.2% (n = 47,000)
USP7 block – inhibitors of human USP7 deubiquitinase. Q93009. purified USP7, Ub-rhodamine cleavage fluorescence. inhibition, % at 20 µM. actives 0.3% (n = 47,000)
Hits are given with their value; n = inactive. Most compounds without a hit are left out; they make up all but 5% or so of the library. Rule as the data show it: active = inhibition above about 30%; inactive = the rest.

SMILES | UCHL1 block | USP10 inh | USP8 block | USP7 block
COc1cccc(NC(=O)CSc2ncnc3c2sc2nc(C)c4c(c23)CC(C)(C)OC4)c1 | n | n | n | n
CC1(C)Oc2ccc(C(=O)N3CCC([C@@H]4NC(=O)N[C@H]5OCCC[C@H]54)CC3)cc2NC1=O | n | n | n | n
O=C(Cn1c(=O)n(Cc2ccc(F)cc2)c(=O)c2ncccc21)Nc1ccccc1 | n | n | n | n
CCc1cccc2c(C(=O)COc3ccc(C#N)cc3)c[nH]c12 | n | n | 81.8 | n
O=C(/C=C/c1ccc(Br)cc1)Nc1cnc2ccccc2c1 | n | n | 49.5 | n
Cc1ccccc1-c1cncc(C2CCN(C(=O)c3cnccn3)CC2)n1 | n | n | n | n
Cc1ccnc(-n2c(C)c(C)c3c(=N)n(CCO)cnc32)c1 | n | n | n | n
Cc1sc(NC(=O)CNc2ccccc2)nc1-c1ccc2c(c1)CCN2C(=O)C1CCCCC1 | n | n | 63.0 | n
CCOC(=O)c1ccccc1NC(=O)C(=O)CC(=O)c1ccc(OC)cc1 | n | n | 78 | n
COc1ccc(C2CC(c3ccccc3)n3ncnc3N2C(C)=O)cc1 (stereo unspecified) | n | n | n | n
Cc1cnc(NC(=O)c2cc3c(C)nn(Cc4ccccc4Cl)c3s2)s1 | n | n | 56 | n
COc1cccc(CC(=O)Nc2ccc3nc(C)sc3c2)c1 | n | n | n | n
Cc1ccc(NC(=O)CCC(=O)Nc2ccc3nc(N4CCCCC4)cc(C)c3c2)c(Br)c1 | n | n | 33 | n
O=C1CC(c2cccc(F)c2)c2ncn(-c3cc(F)ccc3F)c2N1 (stereo unspecified) | n | n | n | n
N#Cc1c(-c2ccc(Cl)cc2)ccn2nc(-c3ccco3)nc12 | n | n | 48 | n
Cc1ccc(C(=O)N2CCc3cc(-c4csc(NC(=O)Cn5nnc6ccccc65)n4)ccc32)cc1 | n | n | 57 | n
CCCC[C@@H](C)/C=C(C)/C=C(\C)C(=O)NC1=C[C@](O)(/C=C/C=C/C=C/C(=O)NC2=C(O)CCC2=O)[C@@H]2O[C@@H]2C1=O | 34.5 | n | n | n
COc1ccc(C(CNC(=O)c2ccc(Oc3ccc(Cl)cc3[N+](=O)[O-])cc2)N2CCCC2)cc1 (stereo unspecified) | n | n | n | n
O=C(NCc1cccc(F)c1)c1nc2c(o1)CN(CC1CC1)C2 | n | n | n | n
COc1cccc(-c2cn3c(-c4ccccc4)c(-c4ccccc4)nc3n2-c2ccccc2)c1 | n | n | 77 | n
Cc1cc(C(=O)COc2ncnc3sccc23)c(C)n1-c1ccc2c(c1)OCO2 | n | n | n | n
Cc1ccc(-n2nnnc2CNC(=O)NCc2ccc(Cl)cc2)cc1 | n | n | n | n
O=C(c1cc(-c2ccc(Cl)cc2)n[nH]1)N1CCN(c2ccccn2)CC1 | n | n | 66 | n
O=C(Cn1cc(C(=O)C2CC2)c2ccccc21)NCCOc1ccc(Cl)cc1 | n | n | 32 | n
CC1CCc2c(sc3nc(CN4CCOCC4)nc(Nc4ccc(C(C)(C)C)cc4)c23)C1 (stereo unspecified) | n | n | 31 | n
SMILES | UCHL1 block | USP10 inh | USP8 block | USP7 block
Cc1cc2cc(CNC(=O)Cc3ccc(F)cc3)ccc2[nH]1 | n | n | n | n
CC(C)=CCC/C(C)=C/Cc1c(O)cc2c(c1O)C(=O)OC2 | 83 | 64 | 57 | 88
O=C(Nc1ccc2c(c1)OCO2)c1cc(S(=O)(=O)N2CCCCC2)ccc1N1CCCCC1 | n | n | n | n
COc1ccc2c(Cl)c(C(=O)Nc3ccc(S(=O)(=O)N(C)Cc4ccccc4)cc3)sc2c1 | n | 42.1 | n | n
COc1ccc(CC(=O)N2CCC3(CC2)NCCc2[nH]cnc23)cc1 | n | n | n | n
CCOc1ccc(CC(=O)NCC(=O)N2CCC3(CC2)NCCc2[nH]cnc23)cc1 | n | n | 30 | n
CC1Cc2ccccc2N1Cc1cc[nH]c(=O)c1 (stereo unspecified) | n | n | 45 | n
COc1cccc(Cn2c(-c3cccnc3Cl)nc3ccccc32)c1 | n | n | n | n
O=C(Nc1cc(S(=O)(=O)Nc2ccc(Cl)cc2)ccc1O)c1cc2c(s1)CCC2 | 33.3 | 70.3 | 98.5 | 59.6
CC1CN(C(=O)c2cccc(C(F)(F)F)c2)Cc2ccccc2N1C (stereo unspecified) | n | n | n | n
O=C(CSc1nnc(-c2ccncc2)n1Cc1ccccc1)c1ccc2[nH]c(O)cc2c1 | n | n | 65.1 | n
COc1ccc(-c2onc(C)c2C)cc1S(=O)(=O)NCc1ccc(F)cc1 | n | 58.2 | n | n
O=C1Nc2ccccc2C2(CCN(S(=O)(=O)c3ccc(F)cc3)CC2)O1 | n | n | n | n
O=C(COc1cccc2ccc(N3CCC(Cc4ccccc4)CC3)nc12)Nc1cccc(Cl)c1 | n | n | 84 | n

Screens: PubChem BioAssay, Buhrlage Lab, Dana-Farber Cancer Institute and Novartis Institutes for BioMedical Research (Cambridge, Mass)
